Screening data (PubChem)
IL-2 act: IL-2 activation | activation, % (series mostly up to about 46 µM) | IL-2 activation reporter assay, cell-based qHTS; stimulated with anti-CD3/CD4/CD28 beads; in transgenic mouse T cells | 360,000 compounds, 0.065% hits; in the data active = activation above about 50%; inconclusive = mostly about 30% to 49%
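Unstimulated transgenic mouse T cells; 60-min compound exposure; bead-based TCR/CD4/CD28 stimulation; 18 h culture, 37 degrees C; dual fluorescence (EGFP, DsRed) plate cytometry.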
Nrf2 inh: inhibitors of Nrf2 signaling; A549 ARE-Fluc reporter, luciferase luminescence, 18-24 h; Potency, µM (top dose mostly 46 µM), usual class: inhibitors; 360,000 compounds, 2.1% hits; AID 504444; also: nearly all actives have a fitted effect of over 60% in size
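A549 ARE_Fluc cells, 5000/well, 5% FBS OPTI-MEM; compounds in dose-response, 18-24 h at 37 °C/5% CO2; CellTiter-Fluor viability read (Ex 405/Em 525), then BugLite luciferase luminescence = Nrf2 activity.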
Nrf2 ARE act: activators of Nrf2 (ARE) signaling. Potency, µM (series often up to 46.1 µM), actives largely listed as activators. AREc32 ARE-luciferase reporter (MCF7-derived line), luminescence, 24 h. 410,000 compounds, 0.31% hits; also: nearly all actives have a fitted effect of over 65% in size
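AREc32 cells carrying an ARE-driven firefly luciferase reporter were seeded at 1000 cells/well in OPTI-MEM with 5% FBS, then exposed to compound for 24 hr at 37 deg C. Luminescence was read with Steady-Glo after 30 min at RT.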
A549 tox: counter-screen for Nrf2 inhibitors: cytotoxicity in A549 cells | Potency, µM (titrated, usually from 46 µM), most hits filed as inhibitors | 390,000 compounds, 0.16% hits | A549 ARE-Fluc cells, CellTiter-Fluor viability, 18-24 h | AID 504648
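Cytotoxicity counterscreen: CellTiter-Fluor fluorescence was measured in A549 ARE_Fluc cells after 18-24 h of compound exposure in a concentration series. The subsequent BugLite luminescent read reports ARE-luciferase activity.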
Hits are given with their value; n = inactive; u = inconclusive; x = no result given. In the library only some 2.3% were active in any assay of this set; here they are far more common. Unless noted, calls follow the shape of the dose curve; as a rule, active = well fitted curve in the direction sought with a large enough effect; inconclusive = small, poorly fitted or top-dose-only effect, or another doubt; inactive = no such curve, though single readings can be large; an effect the other way counts as inactive or inconclusive.

SMILES | IL-2 act | Nrf2 inh | Nrf2 ARE act | A549 tox
O=C(C1=C[C@H](C2CCCCC2)C[C@H](OCCCCO)O1)N1CCN(Cc2ccc3c(c2)OCO3)CC1 | n | 18µM | n | u
O=C1/C(=C/c2cccs2)SC(=S)N1c1ccccc1 | n | 10µM | n | u
COc1ccc(C2=C(N3CCN(c4cc(C)ccc4C)CC3)c3ccccc3C2=O)cc1 | x | n | n | n
Cc1cccc(N2CCN(c3ccc4cc(S(=O)(=O)N5CCC(C)CC5)ccc4n3)CC2)c1C | x | n | n | n
O=C(/C=C\c1ccccc1OC(=O)c1ccccc1F)c1cc2ccccc2o1 | n | u | 11µM | u
CC(C)(C)SCCNC(=O)/C=C/c1cccc([N+](=O)[O-])c1 | n | n | 10µM | n
CS(=O)(=O)N1CCN(c2ccc(NC(=O)c3ccc([N+](=O)[O-])o3)cc2)CC1 | n | n | u | 13µM
COc1ccc2cc3c(N)nn(C(=O)c4ccc(F)cc4)c3nc2c1 | n | 5.8µM | n | n
N#C/C(=N\Nc1ccccc1Cl)C(=O)c1ccccc1 | n | u | n | u
O=C(CCNc1ccc(Cc2ccncc2)cc1)c1cccc([N+](=O)[O-])c1 | n | 15µM | u | n
CN(C)c1ccc2nc3ccc(=O)cc-3sc2c1 | n | x | n | x
O=C(Nc1nc2ccccc2[nH]1)c1ccc(Cl)cc1 | n | u | n | n
COCCCNC1=C(Cl)C(=O)c2ccccc2C1=O | n | 26µM | n | n
Cc1cccc(C)c1NC(=O)Cn1c(=O)cc(C)c2c(C)nn(-c3cccc(Cl)c3C)c21 | x | n | n | n
COc1cccc2c1cc1c(=O)n(CC(=O)N3CCN(c4cccc(C)c4)C(C)C3)nc(C)n12 (stereo not given) | x | n | n | n
CCn1cc(CNC(=O)c2ccc(OC3CCN(Cc4ccccn4)CC3)cc2)cn1 | n | 12µM | n | n
Cc1ccc(C)c(NC(=O)CCN2C(=O)c3ccccc3Sc3ncccc32)c1 | x | n | n | n
Cc1cc2c(s1)c1cnn(Cc3ccc(C(F)(F)F)cc3)c(=O)c1n2C | x | n | x | n
CC(C)CCNC(=O)Nc1ccc2c(c1)N(Cc1ccccc1)C(=O)c1ccccc1S2 | x | u | n | n
O=C(Nc1nc(-c2cccs2)cs1)c1ccc(S(=O)(=O)N2CCCCC2)cc1 | n | 21µM | n | n
CC(=O)c1c(C)[nH]c(C(=O)OCC(=O)Nc2cccc(S(=O)(=O)N3CCCC3)c2)c1C | n | 14.6µM | n | n
CC(C)(C)SCCNC(=O)/C=C/c1ccc([N+](=O)[O-])cc1 | n | n | n | n
CC1C(=O)Nc2ccc(S(=O)(=O)N3CCN(c4cccc(C(F)(F)F)c4)CC3)cc2NC1=O (stereo not given) | n | 8.2µM | n | u
CCC(C)Nc1ccc(NC(C)CC)cc1 (stereo not given) | n | 0.073µM | n | 0.15µM
Cc1cc(=O)n(Cc2ccc(Cl)cc2)c2c1c(C)nn2-c1ccccc1 | x | u | n | n
SMILES | IL-2 act | Nrf2 inh | Nrf2 ARE act | A549 tox
Cc1ccc(-c2csc3ncnc(Sc4nnc(CN5CCCCCC5=O)o4)c23)cc1 | n | 15µM | u | u
CCN(CC)S(=O)(=O)c1ccc(C(=O)Nc2nnc(COC)o2)cc1 | n | n | n | n
O=C(Nc1ccc(F)cc1)c1ccc(NC(=O)C2CCCO2)cc1 (stereo not given) | n | n | n | n
COC(=O)c1ccccc1NC(=O)c1c(NC(=O)c2ccco2)sc2c1CCC(C(C)(C)C)C2 (stereo not given) | x | n | n | n
CC(C)(C)c1ccc2c(c1)OC(C(=O)N/N=C\c1ccc[nH]1)CO2 (stereo not given) | n | 5.8µM | n | 8.2µM
O=C(Nc1ccc(N2CCN(C(=O)c3ccc(Cl)cc3)CC2)cc1)c1ccc([N+](=O)[O-])o1 | n | 20.6µM | 6.31µM | u
COc1ccc(NC(=O)Cn2c(=O)n(CCCC(=O)NCCc3ccc(C)cc3)c(=O)c3ccccc32)cc1Cl | x | n | n | n
COc1ccc(CNC(=O)c2cccc(S(=O)(=O)N3CCN(c4ccc(F)cc4)CC3)c2)cc1 | n | u | n | n
Cc1nnc(N/N=C/c2cc([N+](=O)[O-])c(N3CCC(C)CC3)cc2N2CCC(C)CC2)n1N | n | 18.4µM | n | u
COc1cc(/C=N\NC(=O)c2ccc(-c3ccccc3)cc2)cc(OC)c1O | n | n | n | n
Nc1nc2ccccc2n1/N=C/c1ccc([N+](=O)[O-])s1 | n | 15µM | n | u
O=C(CNc1cccc(S(=O)(=O)N2CCOCC2)c1)Nc1cccc(Br)c1 | n | u | n | n
CCC(Oc1ccc(F)cc1)C(=O)Nc1cc(-c2ccc(C)cc2)no1 (stereo not given) | x | n | n | n
Cc1csc2ncnc(N3CCN(S(=O)(=O)c4cccc(C(F)(F)F)c4)CC3)c12 | n | 5.17µM | n | n
Cc1ccc(NC(=O)CSc2ncc3c(n2)-c2ccc(Cl)cc2N(C)S3(=O)=O)cc1F | x | u | n | n
O=C(NCc1ccccc1)c1cc2sccc2n1Cc1ccc(Cl)cc1 | x | n | n | n
O=C(NNC1=Nc2ccccc2SC1)c1ccc(F)cc1 | n | 23.1µM | n | n
COc1cc(C(=O)NC(=S)NNC(=O)c2cnccn2)cc(OC)c1OC | n | 4.6µM | n | n
O=C(c1ccc(Cl)c(S(=O)(=O)N2CCCCC2)c1)N1CCN(c2ccccc2)CC1 | n | 23µM | n | n
COc1cccc(C(C)NC(=O)Nc2ccccc2Cl)c1 (stereo not given) | n | 10µM | n | n
COc1ccc(OC)c(CNc2ncnc3onc(C)c23)c1 | x | n | n | n
N#C/C(=C\c1ccc(N2CCOCC2)o1)c1nc2ccccc2[nH]1 | u | u | n | u
COc1cc(OC)cc(C(=O)Nc2nc(-c3ccccc3)c(-c3ccccc3)o2)c1 | n | 18µM | n | u
COc1ccc(Nc2nc3ccccc3nc2NS(=O)(=O)c2cccs2)cc1 | n | 16.4µM | n | n
C[C@@H]1C[C@H]2[C@@H]3CCC4=CC(=O)C=C[C@]4(C)[C@@]3(Cl)[C@@H](O)C[C@]2(C)[C@@]1(OC(=O)c1ccco1)C(=O)CCl | n | u | n | n
SMILES | IL-2 act | Nrf2 inh | Nrf2 ARE act | A549 tox
COc1ccc(Cl)cc1NC(=O)COC(=O)c1c(-c2ccccc2)noc1C | n | 10.3µM | n | n
O=C(OCC(=O)N1CCCCC1)c1cccc(NS(=O)(=O)c2ccccc2)c1 | n | n | n | n
N#CC1=C(N)N2C(=C(C#N)C1c1ccc(Br)cc1)Nc1ccccc12 (stereo not given) | n | 12µM | n | u
COc1ccccc1Nc1nn2c(=O)c3ccc(C(=O)NCc4cccs4)cc3nc2s1 | x | x | n | 7.31µM
CC(C)(C)OC(=O)CC(=O)NNC(=O)c1nc2ccccc2[nH]1 | x | n | x | n
O=C(NCc1cccc(F)c1)c1cccc(OC2CCN(C(=O)C3CC3)CC2)c1 | n | 23.1µM | n | n
